Results taken from PubChem BioAssay AID1159580 (chemical genetic matrix, 2015).
About 2,000 (36%) of roughly 5,500 compounds were called active. About 18% were inconclusive and are not listed. Rule as the data show it: active = normalized growth mostly below about 0.91 (no sharp cut-off); inconclusive = no clear call, values can overlap the other calls; inactive = mostly above about 0.92. The list shows a part of the results.

Test: chemical genetic growth profiling, strain panel (AID 1159580);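 also: tested at 20 µM; growth read once vehicle control cultures reached saturation at 30 °C; 1 = growth at the plate median or of vehicle wells; lower values mean less growth of the strain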
Settings: growth OD

Measured: normalized growth

Cc1cccc(N(C)C(=S)Oc2ccc3ccccc3c2)c1
active: S. cerevisiae deletion strains, locus YLR039C, strain RIC1, stronger effect = lower value 1.46 [resistant] | S. cerevisiae deletion strains, locus YLR262C, strain YPT6, stronger effect = lower value 1.48 [resistant]
inactive: S. cerevisiae deletion strains, locus YJR075W, strain HOC1, stronger effect = lower value 0.971 | S. cerevisiae deletion strains, locus YKL009W, strain mrt4, stronger effect = lower value 0.99 | S. cerevisiae deletion strains, locus YKL068W, stronger effect = lower value 0.981 | S. cerevisiae deletion strains, locus YKL085W, strain MDH1 (second series), stronger effect = lower value 0.979 | S. cerevisiae deletion strains, locus YKL085W, strain MDH1, stronger effect = lower value 0.979 | S. cerevisiae deletion strains, locus YKL160W, strain elf1, stronger effect = lower value 0.947 | S. cerevisiae deletion strains, locus YKL190W, strain CNB1, stronger effect = lower value 0.983 | S. cerevisiae deletion strains, locus YKR001C, strain vps1, stronger effect = lower value 1.01 | S. cerevisiae deletion strains, locus YKR026C, strain gcn3, stronger effect = lower value 1 | S. cerevisiae deletion strains, locus YKR091W, strain srl3, stronger effect = lower value 0.993 | S. cerevisiae deletion strains, locus YLL001W, strain dnm1, stronger effect = lower value 0.994 | S. cerevisiae deletion strains, locus YLL026W, stronger effect = lower value 0.985 | S. cerevisiae deletion strains, locus YLL041C, strain sdh2, stronger effect = lower value 0.987 | S. cerevisiae deletion strains, locus YLR027C, strain aat2, stronger effect = lower value 0.99 | S. cerevisiae deletion strains, locus YLR058C, strain SHM2, stronger effect = lower value 0.972 | S. cerevisiae deletion strains, locus YLR102C, strain apc9, stronger effect = lower value 0.979 | S. cerevisiae deletion strains, locus YLR113W, strain HOG1, stronger effect = lower value 0.91 | S. cerevisiae deletion strains, locus YLR221C, strain rsa3, stronger effect = lower value 1.02 | S. cerevisiae deletion strains, locus YLR258W, strain gsy2, stronger effect = lower value 0.974 | S. cerevisiae deletion strains, locus YLR262C, strain YPT6 (second series), stronger effect = lower value 1.13 | S. cerevisiae deletion strains, locus YLR268W, strain sec22, stronger effect = lower value 0.971 | S. cerevisiae deletion strains, locus YLR320W, strain mms22, stronger effect = lower value 0.98 | S. cerevisiae deletion strains, locus YLR330W, strain CHS5, stronger effect = lower value 0.984 | S. cerevisiae deletion strains, locus YLR342W, strain FKS1 (second series), stronger effect = lower value 0.995 | S. cerevisiae deletion strains, locus YLR342W, strain FKS1, stronger effect = lower value 1.01 | S. cerevisiae deletion strains, locus YLR357W, strain rsc2, stronger effect = lower value 0.999 | S. cerevisiae deletion strains, locus YLR370C, strain arc18, stronger effect = lower value 1.01 | S. cerevisiae deletion strains, locus YLR371W, strain rom2, stronger effect = lower value 0.947 | S. cerevisiae deletion strains, locus YLR384C, strain iki3, stronger effect = lower value 0.995 | S. cerevisiae deletion strains, locus YLR418C, strain cdc73, stronger effect = lower value 0.904 | S. cerevisiae deletion strains, locus YML016C, strain PPZ1, stronger effect = lower value 0.998 | S. cerevisiae deletion strains, locus YML032C, strain rad52, stronger effect = lower value 0.991 | S. cerevisiae deletion strains, locus YML120C, strain ndi1, stronger effect = lower value 1 | S. cerevisiae deletion strains, locus YML124C, strain tub3, stronger effect = lower value 0.969 | S. cerevisiae deletion strains, locus YMR058W, strain fet3, stronger effect = lower value 0.994 | S. cerevisiae deletion strains, locus YMR078C, strain ctf18, stronger effect = lower value 0.965 | S. cerevisiae deletion strains, locus YMR125W, strain sto1, stronger effect = lower value 0.988 | S. cerevisiae deletion strains, locus YMR129W, stronger effect = lower value 0.991 | S. cerevisiae deletion strains, locus YMR205C, strain PFK2, stronger effect = lower value 0.952 | S. cerevisiae deletion strains, locus YMR223W, strain ubp8, stronger effect = lower value 0.955 | S. cerevisiae deletion strains, locus YMR231W, strain pep5, stronger effect = lower value 1.03 | S. cerevisiae deletion strains, locus YMR263W, strain SAP30, stronger effect = lower value 0.958 | S. cerevisiae deletion strains, locus YMR307W, strain GAS1, stronger effect = lower value 0.981 | S. cerevisiae deletion strains, locus YNL067W, strain RPL9B, stronger effect = lower value 0.989 | S. cerevisiae deletion strains, locus YNL071W, strain lat1, stronger effect = lower value 1.01 | S. cerevisiae deletion strains, locus YNL183C, strain NPR1, stronger effect = lower value 0.907 | S. cerevisiae deletion strains, locus YNL209W, strain ssb2, stronger effect = lower value 0.999 | S. cerevisiae deletion strains, locus YNL233W, strain BNI4, stronger effect = lower value 0.985 | S. cerevisiae deletion strains, locus YNL248C, strain rpa49, stronger effect = lower value 0.998 | S. cerevisiae deletion strains, locus YNL250W, strain rad50, stronger effect = lower value 0.977 | S. cerevisiae deletion strains, locus YNL271C, strain bni1, stronger effect = lower value 1 | S. cerevisiae deletion strains, locus YNL298W, strain CLA4, stronger effect = lower value 0.99 | S. cerevisiae deletion strains, locus YNL307C, strain MCK1, stronger effect = lower value 0.98 | S. cerevisiae deletion strains, locus YNL322C, strain KRE1 (second series), stronger effect = lower value 1 | S. cerevisiae deletion strains, locus YNL322C, strain KRE1, stronger effect = lower value 0.982 | S. cerevisiae deletion strains, locus YNR049C, strain mso1, stronger effect = lower value 0.999 | S. cerevisiae deletion strains, locus YNR052C, strain pop2, stronger effect = lower value 0.986 | S. cerevisiae deletion strains, locus YOL006C, strain TOP1, stronger effect = lower value 0.828 | S. cerevisiae deletion strains, locus YOL012C, strain htz1 0.985 | S. cerevisiae deletion strains, locus YOL147C, strain pex11, stronger effect = lower value 0.982 | S. cerevisiae deletion strains, locus YOR001W, strain rrp6, stronger effect = lower value 1 | S. cerevisiae deletion strains, locus YOR061W, strain CKA2, stronger effect = lower value 0.966 | S. cerevisiae deletion strains, locus YOR069W, strain VPS5, stronger effect = lower value 0.988 | S. cerevisiae deletion strains, locus YOR070C, strain gyp1, stronger effect = lower value 0.992 | S. cerevisiae deletion strains, locus YOR080W, strain dia2, stronger effect = lower value 0.981 | S. cerevisiae deletion strains, locus YOR083W, strain WHI5, stronger effect = lower value 0.947 | S. cerevisiae deletion strains, locus YOR106W, strain vam3, stronger effect = lower value 0.968 | S. cerevisiae deletion strains, locus YOR136W, strain idh2, stronger effect = lower value 0.978 | S. cerevisiae deletion strains, locus YOR144C, strain elg1, stronger effect = lower value 0.971 | S. cerevisiae deletion strains, locus YOR184W, strain ser1, stronger effect = lower value 0.897 | S. cerevisiae deletion strains, locus YOR231W, strain MKK1, stronger effect = lower value 0.945 | S. cerevisiae deletion strains, locus YOR265W, strain rbl2, stronger effect = lower value 0.969 | S. cerevisiae deletion strains, locus YOR270C, strain vph1, stronger effect = lower value 0.942 | S. cerevisiae deletion strains, locus YOR290C, strain snf2, stronger effect = lower value 0.999 | S. cerevisiae deletion strains, locus YOR316C, strain cot1, stronger effect = lower value 0.975 | S. cerevisiae deletion strains, locus YPL051W, strain arl3, stronger effect = lower value 0.988 | S. cerevisiae deletion strains, locus YPL055C, strain LGE1, stronger effect = lower value 0.922 | S. cerevisiae deletion strains, locus YPL078C, strain atp4, stronger effect = lower value 0.953 | S. cerevisiae deletion strains, locus YPL106C, strain sse1, stronger effect = lower value 0.941 | S. cerevisiae deletion strains, locus YPL240C, strain hsp82, stronger effect = lower value 0.99 | S. cerevisiae deletion strains, locus YPL256C, strain CLN2, stronger effect = lower value 0.931 | S. cerevisiae deletion strains, locus YPR119W, strain clb2, stronger effect = lower value 0.963 | S. cerevisiae deletion strains, locus YPR141C, strain kar3, stronger effect = lower value 0.973 | S. cerevisiae deletion strains, locus YPR163C, strain tif3, stronger effect = lower value 0.976 | S. cerevisiae deletion strains, locus YPR167C, strain met16, stronger effect = lower value 0.973 | S. cerevisiae deletion strains, strain wtn01, stronger effect = lower value 0.994 | S. cerevisiae strains, strain wild type, stronger effect = lower value 1.01
